Here are results for 6 compounds from PubChem BioAssay (NCI).

SMILES strings stand for the structures. The panel holds about 79,000 compounds, 15% with a hit somewhere; the sample as a whole holds those more often. Unmarked numbers belong to inactive results. Active and inactive are the calls of the source. No stated cut-off is given here; in the data, active means growth inhibition above about 70%; inactive means the rest.

Experiment [1] can be described thus: NCI Yeast Anticancer Drug Screen. Data for the rad50 strain (AID 155).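 Further: 0% = growth of vehicle-only cultures of the same strain.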 Conditions: S. cerevisiae rad50 strain growth inhibition, active compounds read high. The method, boiled down: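 Genetically altered yeast (DNA repair pathway); compound treatment; growth inhibition vs vehicle ctrl.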
A short description of experiment [2]: NCI Yeast Anticancer Drug Screen. Data for the mec2-1 strain (AID 157). The note with it: S. cerevisiae mec2-1 strain, active compounds read high. A digest of the protocol:
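Test agents were screened against the mec2-1 yeast strain, with defined DNA repair or cell cycle alteration. Growth was scored as inhibition against vehicle-only controls.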

A short description of experiment [3]: NCI Yeast Anticancer Drug Screen. Data for the sgs1 mgt1 strain (AID 161).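 Further: 0% = growth of cultures given vehicle only.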 The note with it: S. cerevisiae sgs1 mgt1 strain, active compounds read high. The method, boiled down:
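Genetically altered yeast, compound exposure, growth inhibition relative to vehicle.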

The nature of experiment [4]: NCI Yeast Anticancer Drug Screen. Data for the cln2 rad14 strain (AID 165).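 Further: 0% = growth equal to vehicle treated cultures.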 The note with it: S. cerevisiae cln2 rad14 strain, active compounds read high. A digest of the protocol: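 Growth of compound-exposed yeast (cln2 rad14 genotype) measured and expressed as inhibition relative to vehicle.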
Experiment [5] can be described thus: NCI Yeast Anticancer Drug Screen. Data for the bub3 strain (AID 167). Conditions: S. cerevisiae bub3 mutant strain, active compounds read high. A digest of the protocol: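 Yeast carrying a defined mutation is treated with each compound, and growth is compared with that of vehicle-exposed cells to give inhibition.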
Experiment [6] is described as follows: NCI Yeast Anticancer Drug Screen. Data for the mlh1 rad18 strain (AID 175). The note with it: S. cerevisiae mlh1 rad18 strain growth inhibition, active compounds read high. A digest of the protocol:
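In this whole-cell yeast screen, a strain with altered DNA damage repair is challenged with compound, and its growth is measured against matched vehicle-treated controls.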

[7] abbreviates: at 5.0 µM (retest, dose inferred, filed as 0.5).
The mark [8] stands for this setting: at 50.0 µM (retest, dose inferred, filed as 5.0).

As for `CN(C)CC(O)c1cc(-c2ccc(Cl)c(Cl)c2)nc2c(Cl)cc(Cl)cc12` (stereo not drawn), the growth inhibition in experiment [1] (setting [7]) is 3%; in experiment [1] (setting [8]) it was 98% (active); in experiment [1] (at 50.0 µM), 97.8% (active); in experiment [2] (setting [7]), -3%; in experiment [2] (setting [8]), 99% (active); in experiment [2] (at 50.0 µM), 98.5% (active). Also, the growth inhibition was -9% in experiment [3] (setting [7]); 99% (active) in experiment [3] (setting [8]); 98.5% (active) in experiment [3] (at 50.0 µM); -4% in experiment [4] (setting [7]); 97% (active) in experiment [4] (setting [8]); 98.2% (active) in experiment [4] (at 50.0 µM). Also, the growth inhibition was 0% in experiment [5] (setting [7]); 75% (active) in experiment [5] (setting [8]); 98.3% (active) in experiment [5] (at 50.0 µM); 1% in experiment [6] (setting [7]); 98% (active) in experiment [6] (setting [8]); 98% (active) in experiment [6] (at 50.0 µM).

Consider `ClC(Cl)(Cl)C(c1ccccc1)c1ccccc1`, for which the growth inhibition is 3% in experiment [1] (setting [7]); 30% in experiment [1] (setting [8]); 76.8% (active) in experiment [1] (at 50.0 µM); 0% in experiment [2] (setting [7]); 12% in experiment [2] (setting [8]); 38.5% in experiment [2] (at 50.0 µM). Also, the growth inhibition in experiment [3] (setting [7]) was 3%; in experiment [3] (setting [8]) it was 42%; in experiment [3] (at 50.0 µM), 71.1% (active); in experiment [4] (setting [7]), 4%; in experiment [4] (setting [8]), -3%; in experiment [4] (at 50.0 µM), -17.2%. The growth inhibition in experiment [5] (setting [7]) is -5%; in experiment [5] (setting [8]), 5%; in experiment [5] (at 50.0 µM), 16.4%; in experiment [6] (setting [7]) it was 16%; in experiment [6] (setting [8]) it was 15%; in experiment [6] (at 50.0 µM), 73.8% (active).

In the case of `CC=CCOc1cc(NC(=S)OC(C)C)ccc1Cl` (mixture of isomers), the growth inhibition in experiment [1] (setting [7]) is 28%; in experiment [1] (setting [8]) it was 94% (active); in experiment [1] (at 50.0 µM) it was 79.2% (active); in experiment [2] (setting [7]), 18%; in experiment [2] (setting [8]) it was 97% (active); in experiment [2] (at 50.0 µM), 89.2% (active). Moreover, the growth inhibition in experiment [3] (setting [7]) was 31%; in experiment [3] (setting [8]), 92% (active); in experiment [3] (at 50.0 µM), 88.4% (active); in experiment [4] (setting [7]) it was 22%; in experiment [4] (setting [8]), 96% (active); in experiment [4] (at 50.0 µM), 90% (active). The growth inhibition is 27% in experiment [5] (setting [7]); 97% (active) in experiment [5] (setting [8]); 89.7% (active) in experiment [5] (at 50.0 µM); 25% in experiment [6] (setting [7]); 96% (active) in experiment [6] (setting [8]); 85.8% (active) in experiment [6] (at 50.0 µM).

As for `CCOc1ccc2c(c1)nc1cc(Cl)ccc1[n+]2C`, the growth inhibition is 9% in experiment [1] (setting [7]); 81% (active) in experiment [1] (setting [8]); 85.5% (active) in experiment [1] (at 50.0 µM); 12% in experiment [2] (setting [7]); 84% (active) in experiment [2] (setting [8]); 87.2% (active) in experiment [2] (at 50.0 µM). Further, the growth inhibition was -2% in experiment [3] (setting [7]); 82% (active) in experiment [3] (setting [8]); 86.5% (active) in experiment [3] (at 50.0 µM); 8% in experiment [4] (setting [7]); 68% in experiment [4] (setting [8]); 75.2% (active) in experiment [4] (at 50.0 µM). Moreover, the growth inhibition in experiment [5] (setting [7]) is 26%; in experiment [5] (setting [8]) it was 88% (active); in experiment [5] (at 50.0 µM), 82.8% (active); in experiment [6] (setting [7]), 18%; in experiment [6] (setting [8]), 81% (active); in experiment [6] (at 50.0 µM), 89.7% (active).

For `Cc1cc(SCC(=O)c2ccc(Br)cc2)cc(C)[o+]1`, the growth inhibition was -14% in experiment [1] (setting [7]); 80% (active) in experiment [1] (setting [8]); 94.5% (active) in experiment [1] (at 50.0 µM); 4% in experiment [2] (setting [7]); 95% (active) in experiment [2] (setting [8]); 95% (active) in experiment [2] (at 50.0 µM). For the same compound, the growth inhibition in experiment [3] (setting [7]) was 20%; in experiment [3] (setting [8]) it was 81% (active); in experiment [3] (at 50.0 µM) it was 91.5% (active); in experiment [4] (setting [7]), -42%; in experiment [4] (setting [8]) it was 75% (active); in experiment [4] (at 50.0 µM), 90% (active). For the same compound, the growth inhibition in experiment [5] (setting [7]) was -5%; in experiment [5] (setting [8]), 95% (active); in experiment [5] (at 50.0 µM), 93.1% (active); in experiment [6] (setting [7]), -8%; in experiment [6] (setting [8]) it was 92% (active); in experiment [6] (at 50.0 µM), 95.1% (active).

`O=C1OC(C2OC(=O)C(=O)C2C(=O)c2ccc(Cl)c(Cl)c2)C(C(=O)c2ccc(Cl)c(Cl)c2)C1=O` (stereo not drawn): the growth inhibition is 7% in experiment [1] (setting [7]); 97% (active) in experiment [1] (setting [8]); 94.5% (active) in experiment [1] (at 50.0 µM); 10% in experiment [2] (setting [7]); 93% (active) in experiment [2] (setting [8]); 63.8% in experiment [2] (at 50.0 µM). Further, the growth inhibition in experiment [3] (setting [7]) is 14%; in experiment [3] (setting [8]), 97% (active); in experiment [3] (at 50.0 µM), 74.3% (active); in experiment [4] (setting [7]), 4%; in experiment [4] (setting [8]) it was 84% (active); in experiment [4] (at 50.0 µM), 34.5%. Moreover, the growth inhibition in experiment [5] (setting [7]) is -34%; in experiment [5] (setting [8]), 92% (active); in experiment [5] (at 50.0 µM) it was 55.2%; in experiment [6] (setting [7]), 12%; in experiment [6] (setting [8]), 98% (active); in experiment [6] (at 50.0 µM), 96.2% (active).
